In general, AC50 refers to the concentration giving half of the maximal activity seen.

Structures are written as SMILES. Results filed as inconclusive are left out. Activity calls are given as the source filed them. The calls were made as follows, unless noted: active = hit-call score of the fitted dose curve at least 0.9, where 1 is the maximum; inconclusive = response in the unintended direction; inactive = score below 0.9.

Test [1] in a line: ATG_M_32_XSP2: Attagene TRANS-FACTORIAL Multi-Species (XSP2) HepG2 Assay for M19 Transcription Factor (Internal Marker) (AID 2283826). The procedure, abridged: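 HepG2 cells transiently transfected with GAL4-UAS reporter transcription units, dosed with compound for 24 h in presence of 3 nM 6-alpha-fluorotestosterone and 1.5 nM norgestrel; reporter mRNA quantified by RT-PCR, FAM labelling, HpaI digestion and capillary electrophoresis.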

The target of test [2] is Peroxisome proliferator-activated receptor gamma (Homo sapiens) (UniProt P37231). As to the kind of experiment: ATG_hPPARg_XSP2: Attagene TRANS-FACTORIAL Multi-Species (XSP2) HepG2 Assay for human Peroxisome Proliferator-activated Receptor gamma (PPARg) (AID 2283829).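 Also: actives raise reporter mRNA above DMSO so AC50 reflects PPARg activation.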 In outline:
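HepG2 cells transiently transfected with multiplexed GAL4-UAS reporter units for chimeric NR-Gal4 receptors, dosed 24 h. Reporter mRNA quantified by RT-PCR, 6-FAM labeling, HpaI digestion and capillary electrophoresis; gain-of-signal fitted against DMSO baseline.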

The target of test [3] is mouse Peroxisome Proliferator-activated Receptor gamma (PPARg), Pparg (gene 19016) (UniProt P37238). As to the kind of experiment: ATG_mPPARg_XSP2: Attagene TRANS-FACTORIAL Multi-Species (XSP2) HepG2 Assay for mouse Peroxisome Proliferator-activated Receptor gamma (PPARg) (AID 2283830).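 Also: hits are gains in reporter mRNA above DMSO so AC50 marks activation.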 In outline:
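Multiplexed TRANS reporter readout: after 24 h chemical exposure of transfected HepG2 cells (with 3 nM 6-alpha-fluorotestosterone, 1.5 nM norgestrel present), RNA reverse-transcribed, amplified, 6-FAM-labelled and resolved by capillary electrophoresis; mouse PPARg-Gal4 induction scored against DMSO.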

Test [4] deals with Nuclear receptor subfamily 1 group I member 2 (Mus musculus) (UniProt O54915). Put plainly: ATG_mPXR_XSP2: Attagene TRANS-FACTORIAL Multi-Species (XSP1) HepG2 Assay for mouse Pregnane X Receptor (PXR) (AID 2283831). In outline:
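HepG2 cells transiently transfected with GAL4-UAS reporter units expressing chimeric NR-GAL4 proteins; reporter mRNA measured 24 h after dosing by RT-PCR with 6-FAM labelling and capillary electrophoresis, gain of signal relative to DMSO.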

In test [5] the target is zebrafish Thyroid Hormone Receptor alpha (TRa), thraa (gene 30670) (UniProt Q98867). Put plainly: ATG_zfTRa_XSP2: Attagene TRANS-FACTORIAL Multi-Species (XSP1) HepG2 Assay for zebrafish Thyroid Hormone Receptor alpha (TRa) (AID 2283832).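 Also: actives raise zebrafish TRa-Gal4 reporter transcript above DMSO baseline.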 In outline:
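Readout is reporter mRNA induction, quantified by RT-PCR and capillary electrophoresis with fluorescent labelling, after 24 h compound exposure of transiently transfected HepG2 cells carrying NR-Gal4 chimera reporters. Activity fitted upward relative to DMSO.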

The subject of test [6] is zebrafish Peroxisome Proliferator-activated Receptor gamma (PPARg), gene 557037. As to the kind of experiment: ATG_zfPPARg_XSP2: Attagene TRANS-FACTORIAL Multi-Species (XSP2) HepG2 Assay for zebrafish Peroxisome Proliferator-activated Receptor gamma (PPARg) (AID 2283833).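 Also: actives increase reporter signal over DMSO so AC50 reflects activation.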 In outline: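 HepG2 cells transiently transfected with GAL4-UAS reporter units expressing a zebrafish PPARg–GAL4 chimera; compound exposure 24 h. Reporter mRNA quantified by RT-PCR with fluorescent labelling and capillary electrophoresis; gain of signal fitted relative to DMSO baseline.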

Test [7] can be described thus: ATG_M_61_XSP2: Attagene TRANS-FACTORIAL Multi-Species (XSP2) HepG2 Assay for M61 Transcription Factor (Internal Marker) (AID 2283835; active = hit-call score of the fitted dose curve at least 0.9, where 1 is the maximum; inactive = score below 0.9;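 also: active means a rise in signal above the DMSO baseline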). In outline: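 Internal background marker, read as RT-PCR/capillary-electrophoresis reporter mRNA 24 h post-dose in transiently transfected HepG2 cells. Androgen receptor stimulated with 3 nM 6-alpha-fluorotestosterone plus 1.5 nM norgestrel; gain of signal versus DMSO analysed.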

Test [8] concerns the target zebrafish Thyroid Hormone Receptor beta (TRb), thrb (gene 30607) (UniProt Q9PVE4). Put plainly: ATG_zfTRb_XSP2: Attagene TRANS-FACTORIAL Multi-Species (XSP1) HepG2 Assay for zebrafish Thyroid Hormone Receptor beta (TRb) (AID 2283836). The procedure, abridged: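 Reporter transcripts were measured by RT-PCR with fluorescent primer extension and capillary electrophoresis, 24 h after chemical dosing of transiently transfected HepG2 cells. Activity was scored as upward signal versus DMSO baseline.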

For test [9], the target named is human Thyroid hormone Receptor alpha (TRa), THRA (gene 7067) (UniProt P10827). As to the kind of experiment: ATG_hTRa_XSP2: Attagene TRANS-FACTORIAL Multi-Species (XSP2) HepG2 Assay for human Thyroid hormone Receptor alpha (TRa) (AID 2283838). The procedure, abridged: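 Gain-of-signal in reporter mRNA, relative to DMSO, after 24 h dosing of transfected HepG2; quantitation by RT-PCR fragment analysis on capillary electrophoresis.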

For test [10], the target named is frog Thyroid hormone Receptor alpha (TRa), thra-a (gene 397942) (UniProt P15204). Put plainly: ATG_frTRa_XSP2: Attagene TRANS-FACTORIAL Multi-Species (XSP2) HepG2 Assay for frog Thyroid hormone Receptor alpha (TRa) (AID 2283839). In outline:
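HepG2 cells transiently transfected with multiplexed GAL4-UAS reporter units expressing chimeric frog TRα-Gal4; reporter mRNA read 24 h after dosing by RT-PCR, FAM-labelled primer extension, HpaI digest and capillary electrophoresis. Gain of signal fitted versus DMSO.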

The target of test [11] is human Thyroid hormone Receptor beta (TRb), THRB (gene 7068) (UniProt P10828). As to the kind of experiment: ATG_hTRb_XSP2: Attagene TRANS-FACTORIAL Multi-Species (XSP2) HepG2 Assay for human Thyroid hormone Receptor beta (TRb) (AID 2283840).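 Also: actives raise reporter mRNA so potency reflects agonist-like gain of signal.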 The procedure, abridged: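 HepG2 cells were transiently transfected with GAL4-UAS multiplexed reporter units expressing chimeric NR-Gal4 proteins, dosed 24 h; reporter mRNA was quantified by RT-PCR, fluorescent labeling, HpaI digestion and capillary electrophoresis, fitted for gain of signal versus DMSO.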

Test [12] is described as follows: CPHEA_Stoker_NIS_Cytotoxicity: Cytotoxicity Assessment for CPHEA's Radioactive Iodide Uptake (RAIU) Assay for Sodium/Iodide Symporter (NIS) Inhibition, Stoker and Laws Labs (AID 2283897). In outline:
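hNIS-HEK293T-EPA cells, human NIS expressed in HEK293T, treated 2 h with chemicals (0.001–100 uM, 0.5% final DMSO). ATP content read by CellTiter-Glo luminescence; loss of signal analysed relative to DMSO.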

The subject of test [13] is Sodium/Iodide Symporter (NIS), SLC5A5 (gene 6528). As to the kind of experiment: CPHEA_Stoker_NIS_Inhibition_RAIU: CPHEA's Radioactive Iodide Uptake (RAIU) Assay for Sodium/Iodide Symporter (NIS) Inhibition, Stoker and Laws Labs (AID 2283841). In outline:
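hNIS-HEK293T-EPA cells incubated 2 h at room temperature with compound (0.001–100 uM, 0.5% DMSO) and 329 pM final 125I in HBSS/10 mM HEPES, pH 7.4. Intracellular 125I counted; normalised to DMSO maximal uptake, triplicate, three biological replicates.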

In test [14] the target is Estrogen receptor (Homo sapiens) (UniProt P03372). As to the kind of experiment: ATG_hERa_XSP2: Attagene TRANS-FACTORIAL Multi-Species (XSP2) HepG2 Assay for human Estrogen Receptor (ERa) (AID 2283827). The procedure, abridged: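 Trans-activation of exogenous human ERa-Gal4 chimera read in HepG2 as reporter transcript after 24 h exposure; medium included 3 nM 6-alpha-fluorotestosterone and 1.5 nM norgestrel. Quantified by RT-PCR with capillary electrophoresis, positive-direction fitting against DMSO.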

In test [15] the test system is turtle Thyroid Hormone Receptor, alpha (TRa), gene 101949057. Put plainly: ATG_trTRa_XSP2: Attagene TRANS-FACTORIAL Multi-Species (XSP1) HepG2 Assay for turtle Thyroid Hormone Receptor, alpha (TRa) (AID 2283834).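 Also: hits raise reporter mRNA over the DMSO baseline so AC50 marks activators.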 The procedure, abridged:
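HepG2 cells transiently transfected with multiplexed GAL4-UAS reporter units expressing chimeric NR-Gal4 proteins were dosed for 24 hours. Reporter mRNA was quantified by RT-PCR with 6-FAM labelling and capillary electrophoresis, gain of signal scored against DMSO.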

The nature of test [16]: CEETOX_H295R_11DCORT_noMTC: CeeTox H295R High-throughput Steroidogenesis Assay for 11-Deoxycortisol (11DCORT), maximum tolerated concentration (MTC) filtered results only (AID 2283911; active = hit-call score of the fitted dose curve at least 0.9, where 1 is the maximum; inactive = score below 0.9). To be noted: actives raise or lower the signal. The procedure, abridged:
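HPLC-MS/MS read-out of 11-deoxycortisol after MTBE extraction of H295R medium. Cells: forskolin 10 uM pre-stimulation 48 h, chemical 48 h, 0.1% DMSO final. Bidirectional fit vs DMSO baseline; no MTC filtering.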

A short description of test [17]: CEETOX_H295R_OHPREG_noMTC: CeeTox H295R High-throughput Steroidogenesis Assay for OH-Pregnenolone (OHPREG), maximum tolerated concentration (MTC) filtered results only (AID 2283912; active = hit-call score of the fitted dose curve at least 0.9, where 1 is the maximum; inactive = score below 0.9). To be noted: actives raise or lower the signal. In outline: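 Medium 17alpha-hydroxypregnenolone quantified by reverse-phase HPLC-MS/MS after 48 h chemical exposure of forskolin-prestimulated (10 uM, 48 h) H295R, 0.1% DMSO final. Fitting bidirectional relative to DMSO; no maximum-tolerated-concentration filtering applied.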

Test [18] can be described thus: CEETOX_H295R_OHPROG_noMTC: CeeTox H295R High-throughput Steroidogenesis Assay for OH-Progesterone (OHPROG), maximum tolerated concentration (MTC) filtered results only (AID 2283914; active = hit-call score of the fitted dose curve at least 0.9, where 1 is the maximum; inactive = score below 0.9). To be noted: actives raise or lower the signal. The procedure, abridged:
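After 48 h forskolin (10 uM) prestimulation, H295R adrenal cells received test chemical in 0.1% DMSO for 48 h. Medium 17alpha-hydroxyprogesterone was MTBE-extracted and measured by HPLC-MS/MS; gain or loss relative to DMSO, no MTT-based MTC filtering.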

The nature of test [19]: CEETOX_H295R_CORTISOL_noMTC: CeeTox H295R High-throughput Steroidogenesis Assay for Cortisol, maximum tolerated concentration (MTC) filtered results only (AID 2283916; active = hit-call score of the fitted dose curve at least 0.9, where 1 is the maximum; inactive = score below 0.9). To be noted: actives raise or lower the signal. In outline: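 Cortisol secretion measured by LC-MS/MS after 48 h chemical treatment (final 0.1% DMSO) of forskolin-primed (10 uM, 48 h) H295R cells; gain or loss fitted relative to DMSO, without maximum-tolerated-concentration filtering.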

Sequence of mouse Peroxisome Proliferator-activated Receptor gamma (PPARg), Pparg (gene 19016) (P37238 whole entry, looked up, the tested form may be a part): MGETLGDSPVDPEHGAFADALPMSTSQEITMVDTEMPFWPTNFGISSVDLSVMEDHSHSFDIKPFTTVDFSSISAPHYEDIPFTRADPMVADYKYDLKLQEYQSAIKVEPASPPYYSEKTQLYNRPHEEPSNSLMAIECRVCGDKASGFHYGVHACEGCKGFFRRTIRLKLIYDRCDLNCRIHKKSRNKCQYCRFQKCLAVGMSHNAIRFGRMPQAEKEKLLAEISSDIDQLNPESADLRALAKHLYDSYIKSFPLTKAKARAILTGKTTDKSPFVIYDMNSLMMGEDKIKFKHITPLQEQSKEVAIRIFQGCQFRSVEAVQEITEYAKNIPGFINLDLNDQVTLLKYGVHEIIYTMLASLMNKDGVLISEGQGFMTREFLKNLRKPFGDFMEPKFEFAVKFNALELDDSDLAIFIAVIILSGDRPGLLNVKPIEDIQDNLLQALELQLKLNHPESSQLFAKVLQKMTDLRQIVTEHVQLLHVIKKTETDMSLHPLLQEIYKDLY
Sequence of frog Thyroid hormone Receptor alpha (TRa), thra-a (gene 397942) (P15204 whole entry, looked up, the tested form may be a part): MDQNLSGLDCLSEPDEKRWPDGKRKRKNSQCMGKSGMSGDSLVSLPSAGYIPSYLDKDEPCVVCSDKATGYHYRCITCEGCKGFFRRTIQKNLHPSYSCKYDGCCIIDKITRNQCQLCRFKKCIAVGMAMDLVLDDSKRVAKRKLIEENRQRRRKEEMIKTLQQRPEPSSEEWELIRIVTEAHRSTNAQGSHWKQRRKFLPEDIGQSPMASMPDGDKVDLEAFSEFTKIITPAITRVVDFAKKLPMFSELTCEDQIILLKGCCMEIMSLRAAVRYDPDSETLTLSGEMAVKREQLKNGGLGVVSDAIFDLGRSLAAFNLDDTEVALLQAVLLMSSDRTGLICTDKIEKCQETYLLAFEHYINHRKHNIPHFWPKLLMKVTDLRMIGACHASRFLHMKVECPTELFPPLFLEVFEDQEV
Sequence of human Thyroid hormone Receptor beta (TRb), THRB (gene 7068) (P10828 whole entry, looked up, the tested form may be a part): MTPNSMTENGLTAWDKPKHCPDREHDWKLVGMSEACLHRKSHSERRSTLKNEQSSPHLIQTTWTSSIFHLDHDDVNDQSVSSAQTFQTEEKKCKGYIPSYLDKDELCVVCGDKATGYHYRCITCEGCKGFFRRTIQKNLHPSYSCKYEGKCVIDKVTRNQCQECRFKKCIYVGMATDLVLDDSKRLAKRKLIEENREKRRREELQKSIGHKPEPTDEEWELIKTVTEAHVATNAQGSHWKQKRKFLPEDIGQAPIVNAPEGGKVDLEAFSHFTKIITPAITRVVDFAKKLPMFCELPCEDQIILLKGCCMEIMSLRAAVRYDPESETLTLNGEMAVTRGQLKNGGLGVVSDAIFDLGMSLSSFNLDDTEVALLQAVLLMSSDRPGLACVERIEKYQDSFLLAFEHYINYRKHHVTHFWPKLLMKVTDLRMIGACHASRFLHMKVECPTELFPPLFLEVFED
Sequence of Nuclear receptor subfamily 1 group I member 2 (Mus musculus) (O54915 whole entry, looked up, the tested form may be a part): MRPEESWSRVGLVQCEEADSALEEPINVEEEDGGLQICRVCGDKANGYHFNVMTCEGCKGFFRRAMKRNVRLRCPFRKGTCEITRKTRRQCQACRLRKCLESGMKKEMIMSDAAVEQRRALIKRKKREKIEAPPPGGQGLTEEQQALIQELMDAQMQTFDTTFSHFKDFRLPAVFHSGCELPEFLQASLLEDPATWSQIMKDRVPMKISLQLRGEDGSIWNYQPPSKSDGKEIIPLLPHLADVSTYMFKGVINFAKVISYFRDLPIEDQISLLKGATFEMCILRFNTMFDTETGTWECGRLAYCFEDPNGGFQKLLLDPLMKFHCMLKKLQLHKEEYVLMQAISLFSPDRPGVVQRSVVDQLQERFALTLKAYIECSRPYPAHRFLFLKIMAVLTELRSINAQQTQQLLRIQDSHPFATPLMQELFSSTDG
Sequence of zebrafish Thyroid Hormone Receptor alpha (TRa), thraa (gene 30670) (Q98867 whole entry, looked up, the tested form may be a part): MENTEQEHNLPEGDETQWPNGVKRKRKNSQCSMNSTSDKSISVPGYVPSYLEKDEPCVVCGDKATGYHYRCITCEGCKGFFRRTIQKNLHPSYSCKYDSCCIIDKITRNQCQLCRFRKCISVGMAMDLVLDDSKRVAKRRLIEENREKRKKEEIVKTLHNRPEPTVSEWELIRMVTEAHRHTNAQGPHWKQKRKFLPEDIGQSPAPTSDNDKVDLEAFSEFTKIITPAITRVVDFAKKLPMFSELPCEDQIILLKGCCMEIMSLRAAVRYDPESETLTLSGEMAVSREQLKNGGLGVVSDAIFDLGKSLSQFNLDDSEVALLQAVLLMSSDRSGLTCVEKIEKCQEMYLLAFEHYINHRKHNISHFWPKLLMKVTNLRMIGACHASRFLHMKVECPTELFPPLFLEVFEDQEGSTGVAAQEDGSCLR
Sequence of Peroxisome proliferator-activated receptor gamma (Homo sapiens) (P37231 whole entry, looked up, the tested form may be a part): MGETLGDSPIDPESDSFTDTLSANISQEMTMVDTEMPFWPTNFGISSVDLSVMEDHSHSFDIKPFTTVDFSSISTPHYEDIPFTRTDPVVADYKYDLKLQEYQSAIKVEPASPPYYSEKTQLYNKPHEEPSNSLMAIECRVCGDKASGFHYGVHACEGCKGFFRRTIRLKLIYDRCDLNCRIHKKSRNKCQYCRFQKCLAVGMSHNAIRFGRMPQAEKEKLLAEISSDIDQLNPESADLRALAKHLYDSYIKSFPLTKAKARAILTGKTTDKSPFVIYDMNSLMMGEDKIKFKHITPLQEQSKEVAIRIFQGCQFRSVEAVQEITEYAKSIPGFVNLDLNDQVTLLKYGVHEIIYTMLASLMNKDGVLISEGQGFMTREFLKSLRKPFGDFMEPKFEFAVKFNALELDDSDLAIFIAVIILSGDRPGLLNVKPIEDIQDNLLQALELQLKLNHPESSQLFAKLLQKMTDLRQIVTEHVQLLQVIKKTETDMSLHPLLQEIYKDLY
Sequence of zebrafish Thyroid Hormone Receptor beta (TRb), thrb (gene 30607) (Q9PVE4 whole entry, looked up): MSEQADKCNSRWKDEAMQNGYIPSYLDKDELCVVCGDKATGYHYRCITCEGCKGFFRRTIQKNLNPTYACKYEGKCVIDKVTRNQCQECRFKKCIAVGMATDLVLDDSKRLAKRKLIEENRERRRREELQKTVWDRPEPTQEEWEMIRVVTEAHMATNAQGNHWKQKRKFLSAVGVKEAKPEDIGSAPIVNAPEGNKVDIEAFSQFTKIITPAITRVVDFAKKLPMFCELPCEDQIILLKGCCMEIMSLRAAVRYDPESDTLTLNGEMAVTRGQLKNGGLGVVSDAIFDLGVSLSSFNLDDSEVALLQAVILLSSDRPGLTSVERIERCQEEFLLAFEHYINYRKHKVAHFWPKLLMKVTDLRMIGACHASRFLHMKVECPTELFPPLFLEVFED
Sequence of Estrogen receptor (Homo sapiens) (P03372 whole entry, looked up, the tested form may be a part): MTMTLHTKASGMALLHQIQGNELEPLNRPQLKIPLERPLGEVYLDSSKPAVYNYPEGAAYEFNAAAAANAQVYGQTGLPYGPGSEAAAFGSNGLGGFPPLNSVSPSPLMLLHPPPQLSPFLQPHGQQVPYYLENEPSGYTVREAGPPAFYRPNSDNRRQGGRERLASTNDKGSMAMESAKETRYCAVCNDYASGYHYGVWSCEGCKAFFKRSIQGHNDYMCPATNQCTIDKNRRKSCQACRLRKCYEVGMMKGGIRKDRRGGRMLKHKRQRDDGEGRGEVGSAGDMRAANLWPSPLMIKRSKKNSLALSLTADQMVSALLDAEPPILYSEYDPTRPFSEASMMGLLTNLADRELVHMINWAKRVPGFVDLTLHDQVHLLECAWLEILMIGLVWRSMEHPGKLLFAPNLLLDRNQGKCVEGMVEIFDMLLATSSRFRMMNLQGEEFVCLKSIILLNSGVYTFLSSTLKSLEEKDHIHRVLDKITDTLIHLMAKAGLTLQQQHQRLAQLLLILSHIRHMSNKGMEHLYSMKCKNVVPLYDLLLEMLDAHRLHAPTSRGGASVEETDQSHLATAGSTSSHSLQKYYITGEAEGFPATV
Sequence of human Thyroid hormone Receptor alpha (TRa), THRA (gene 7067) (P10827 whole entry, looked up, the tested form may be a part): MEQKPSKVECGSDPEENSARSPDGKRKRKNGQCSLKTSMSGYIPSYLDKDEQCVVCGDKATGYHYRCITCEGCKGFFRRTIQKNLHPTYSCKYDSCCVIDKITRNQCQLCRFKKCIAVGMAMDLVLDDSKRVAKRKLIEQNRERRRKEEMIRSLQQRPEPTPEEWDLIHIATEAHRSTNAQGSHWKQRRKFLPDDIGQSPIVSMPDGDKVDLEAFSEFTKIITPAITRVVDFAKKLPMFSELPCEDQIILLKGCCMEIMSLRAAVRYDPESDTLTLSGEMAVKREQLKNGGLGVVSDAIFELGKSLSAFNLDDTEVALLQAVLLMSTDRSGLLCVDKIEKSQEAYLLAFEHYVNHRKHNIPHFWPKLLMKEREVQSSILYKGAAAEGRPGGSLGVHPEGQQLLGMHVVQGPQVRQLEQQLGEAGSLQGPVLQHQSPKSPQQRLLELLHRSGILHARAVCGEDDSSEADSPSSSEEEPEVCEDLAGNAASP

Take `Clc1ccc(C(c2ccc(Cl)cc2)C(Cl)(Cl)Cl)cc1`: the result in test [1], in [2], in test [5], in [6], in test [7] and in test [8] was inactive. In addition, the result in [9], in [10], in test [11] and in test [12] was inactive. Besides, the figures for the AC50 in test [3] and in test [4] were 100 µM (active) and 4.54 µM (active), respectively.

Regarding `Nc1ccc(Cl)cc1N`, the AC50 in [13] was 50 µM (active). Moreover, in test [12], the result was inactive.

Take `CCCCCOC(=O)c1ccccc1C(=O)OCCCCC`: the AC50 in test [14] was 72.1 µM (active); in test [2], 19.8 µM (active); in test [3] it was 62.9 µM (active); in test [6], 174 µM (active). Moreover, the result in test [4], in test [15], in test [10], in [11], in test [12] and in [16] was inactive. Further, the molecule was classed as inactive in test [17], in test [18] and in [19].

Consider `CCCCCCCCn1sccc1=O`, for which the result in test [13] and in [12] was inactive.

`CCCCOC(=O)c1ccccc1C(=O)OCc1ccccc1`: the AC50 in [3] was 60.8 µM (active). For the same molecule, the outcome in [4], in test [5], in test [6], in test [15], in [7] and in test [8] was inactive. Besides, the molecule was called inactive in [10], in [11], in test [13], in [12], in test [16] and in test [17]. The molecule was classed as inactive in test [18] and in test [19].

The record behind these values is PubChem BioAssay (EPA / NIEHS).
